This passage reports Potency, outcome and activity change, positive = activation results from PubChem BioAssay (Tox21).

Test [1] is described as follows: qHTS assay to identify small molecule agonists of the constitutive androstane receptor (CAR) signaling pathway - cell viability counter screen (AID 1224836). Note: nearly all actives have a fitted effect of over 45% in size. Note: potency is the fitted concentration of half-maximal effect. The essentials:
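HepG2 cells stably carrying hCAR and a CYP2B6-2.2kb reporter; 15-concentration compounds plus PK11195 (final 0.75 uM), 23 hr at 37 C/5% CO2. Viability read by CellTiter-Fluor fluorescence.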

The nature of test [2]: qHTS assay to identify small molecule antagonists of the constitutive androstane receptor (CAR) signaling pathway - cell viability counter screen (AID 1224837). Note: nearly all actives have a fitted effect of over 45% in size. Note: potency is the fitted concentration of half-maximal effect. In a few lines: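 In quantitative HTS format, compounds at 15 concentrations were applied to HepG2 cells double-transfected with hCAR and CYP2B6-2.2kb under 50 nM CITCO stimulation; live-cell protease activity was read after 23 hr via CellTiter-Fluor.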
(In qHTS, concentration-response curves come from the screen itself.)

Test [3] concerns the target Nuclear receptor subfamily 1 group I member 3 (Homo sapiens) (UniProt Q14994). Briefly: qHTS assay to identify small molecule antagonists of the constitutive androstane receptor (CAR) signaling pathway (AID 1224838). Note: nearly all actives have a fitted effect of over 40% in size. The essentials:
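CITCO-stimulated (50 nM final) HepG2 cells stably transfected with hCAR and CYP2B6-2.2kb luciferase were exposed to compounds at 15 concentrations for 24 h at 37 C/5% CO2. A luciferase reagent was added and luminescence recorded after 30 min.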

Test [4] can be described thus: qHTS assay to identify small molecule antagonists of the estrogen related receptor signaling pathway with the pleiotropic PPARgamma coactivator (PGC) from Tox21 10K library - cell viability counter screen (AID 1224840; active = well fitted cell-killing curve with a large enough effect in the repeat runs, not every such curve was filed as active; note: nearly all actives have a fitted effect of over 40% in size). The essentials: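 Viability counter screen, PGC/ERR cells: 17.5 h compound exposure at 37 C, CellTiter-Fluor fluorescence endpoint.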
The nature of test [5]: qHTS assay to identify small molecule antagonists of the estrogen related receptor signaling pathway with the pleiotropic PPARgamma coactivator (PGC) from Tox21 10K library (AID 1224841; call rule not given here; note: actives are mostly falling curves and most rising ones were filed inactive; nearly all actives have a fitted effect of over 50% in size). The essentials:
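In the PGC/ERR line, DMSO solutions of test chemicals are pin-delivered to 2,000 cells/well six hours after dispensing. Following eighteen hours' incubation, One-Glo reagent is added and luminescence recorded.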

A short description of test [6]: qHTS assay to identify small molecule agonists of the estrogen related receptor signaling pathway with the pleiotropic PPARgamma coactivator (PGC) from Tox21 10K library (AID 1224842). Note: nearly all actives have a fitted effect of over 15% in size. The essentials: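 PGC/ERR reporter cell line, 2,000 cells per well, incubated 6 h at 37 C before 23 nL compound in DMSO was added. After 18 h at 37 C, One-Glo luminescence read following 30 min at room temperature.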

Test [7] addresses Thyrotropin receptor (Homo sapiens) (UniProt P16473). In words: qHTS assay to identify small molecule agonists of the thyroid stimulating hormone receptor (TSHR) signaling pathway (AID 1224843; calls by dose curve; note: nearly all actives have a fitted effect of over 45% in size). The essentials: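 Agonist-mode screen: TSHR HEK293 cells received test chemicals for half an hour at room temperature, then HTRF cAMP detection reagents for one hour prior to fluorescence measurement. Each chemical ran as a 15-concentration series, triplicated.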

A short description of test [8]: qHTS assay to identify small molecule agonists of the hypoxia (HIF-1) signaling pathway - cell viability counter screen (AID 1224844; calls by dose curve; note: nearly all actives have a fitted effect of over 50% in size; note: potency is the fitted concentration of half-maximal effect). In a few lines:
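Same wells as the HIF-1 reporter screen; ME-180 cells carrying HRE-bla, 17 hr treatment at 37C; CellTiter-Glo luminescence read after 30 min at room temperature.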

Test [9] can be described thus: qHTS assay to identify small molecule agonists of H2AX (AID 1224845; active = well fitted activation curve with a large enough effect in the signal ratio in the repeat runs, not every such curve was filed as active; the % refers to the signal ratio). The essentials:
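Wild-type CHO-K1 cells, plated overnight, exposed 3hr at 37C to 15 concentrations (0.76% DMSO final). Lysed, then HTRF anti-pH2AX (S139) cryptate and anti-H2AX-d2 antibodies, 24 hr room temperature; 665/620 nm emission read.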

Test [10] can be described thus: qHTS assay to identify small molecule agonists of the hypoxia (HIF-1) signaling pathway (AID 1224846; active = well fitted activation curve with a large enough effect in the signal ratio in the repeat runs, not every such curve was filed as active; the % refers to the signal ratio). In a few lines:
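In ME-180 cells bearing an HRE-bla construct, 17 h treatment with DMSO-dissolved compounds at 37C was followed by CCF4-AM loading to quantify reporter induction.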

Test [11] in a line: qHTS assay to identify small molecule agonists of H2AX - cell viability counter screen (AID 1224847; calls by dose curve; note: nearly all actives have a fitted effect of over 30% in size; note: potency is the fitted concentration of half-maximal effect). In a few lines:
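CHO-K1 cells plated overnight at 37C, then exposed 3 h at 37C to compounds at 15 concentrations (0.76% DMSO final). Viability by CellTiter-Glo luminescence after 30 min at room temperature.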

The nature of test [12]: qHTS assay to identify small molecule antagonists of the estrogen related receptor (ERR) signaling pathway from Tox21 library (AID 1224848). Note: nearly all actives have a fitted effect of over 50% in size. Note: potency is the fitted concentration of half-maximal effect. The essentials: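 Quantitative high-throughput format: ERR reporter cells (2,000/well) pre-incubated 6 h, treated 18 h at 37 C with compounds in DMSO alongside positive and negative controls, then read by ONE-Glo luminescence.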
Test [13] is described as follows: qHTS assay to identify small molecule agonists of the estrogen related receptor (ERR) signaling pathway from Tox21 library (AID 1224849; calls by dose curve; note: nearly all actives have a fitted effect of over 15% in size). The conditions noted are these: ERR reporter cell line, ONE-Glo luciferase, 18 h; at 92.4 µM (top of the series) unless noted. In a few lines: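 Reporter cells (ERR, NTP source) treated with Tox21 10K compounds 18 h, 37 C. Readout: ONE-Glo luminescence, 30 min RT.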

Test [14] can be described thus: qHTS RealTime-Glo MT Cell Viability Assay in HepG2 cells - 24 hour (AID 1224867). Note: nearly all actives have a fitted effect of over 50% in size. In a few lines:
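Luminescence read-out: viable HepG2 cells reduce a prosubstrate to a NanoLuc substrate, giving a signal proportional to live cell number. Reads taken at 0, 8, 16, 24, 32 and 40 h of compound exposure at 37 C.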

The nature of test [15]: qHTS RealTime-Glo MT Cell Viability Assay in HEK293 cells - 32 hour (AID 1224868). Note: nearly all actives have a fitted effect of over 50% in size. Note: potency is the fitted concentration of half-maximal effect. In a few lines:
(§1)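 Nonlytic real-time viability readout: viable cells convert prosubstrate to NanoLuc substrate, giving luminescence proportional to live cell number. HEK293, 600 cells/well, compound added after 5 h, continuous culture at 37 C.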

A short description of test [16]: A CellTox Green Cytotoxicity Assay to monitor cytotoxicity in HEK293 cells - 0 hour (AID 1224869). Note: nearly all actives have a fitted effect of over 50% in size. In a few lines: (§2)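 Homogeneous no-lysis format: HEK293 cell suspension mixed with CellTox Green reagent, seeded, incubated 5 h at 37 C/5% CO2, then dosed by pintool with compound in DMSO.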
A short description of test [17]: qHTS RealTime-Glo MT Cell Viability Assay in HepG2 cells - 40 hour (AID 1224870). Note: nearly all actives have a fitted effect of over 50% in size. The essentials: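 HepG2 cells (600/well) mixed with RealTime-Glo MT reagent, settled 5 h at 37 C/5% CO2 before compound addition. Nonlytic NanoLuc luminescence from viable-cell prosubstrate reduction read repeatedly during 40 h treatment at 37 C.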
Test [18] in a line: A CellTox Green Cytotoxicity Assay to monitor cytotoxicity in HEK293 cells - 40 hour (AID 1224871). Note: nearly all actives have a fitted effect of over 45% in size. The essentials:
as §2

A short description of test [19]: qHTS RealTime-Glo MT Cell Viability Assay in HEK293 cells - 16 hour (AID 1224872). The essentials:
as §1

The target of test [20] is Nuclear receptor subfamily 1 group I member 3 (Homo sapiens) (UniProt Q14994). In words: qHTS assay to identify small molecule agonists of the constitutive androstane receptor (CAR) signaling pathway (AID 1224839).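 For activation: HepG2 cells stably carrying human CAR and a CYP2B6 luciferase reporter.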 Note: nearly all actives have a fitted effect of over 15% in size. Note: potency is the fitted concentration of half-maximal effect. The essentials:
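HepG2 cells stably co-transfected with hCAR and a CYP2B6-2.2kb luciferase reporter; compounds at 15 concentrations with 0.75 uM PK11195 present. After 24 hr at 37 C, luciferase read by ONE-Glo luminescence.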

A number with no mark means an inactive call. Records with an inconclusive call do not appear. Calls of active or inactive are those of the source. Unless noted, calls come from the whole dose curve; as a rule, active = well fitted curve in the direction sought with a large enough effect in the repeat runs; inconclusive = weak or mixed curves; inactive = no such curve, though single readings can be large; an effect the other way counts as inactive or inconclusive.
% is set by controls: 0 for no effect and ±100 for the full control effect.

Thyrotropin receptor (Homo sapiens), sequence (P16473 whole entry, looked up): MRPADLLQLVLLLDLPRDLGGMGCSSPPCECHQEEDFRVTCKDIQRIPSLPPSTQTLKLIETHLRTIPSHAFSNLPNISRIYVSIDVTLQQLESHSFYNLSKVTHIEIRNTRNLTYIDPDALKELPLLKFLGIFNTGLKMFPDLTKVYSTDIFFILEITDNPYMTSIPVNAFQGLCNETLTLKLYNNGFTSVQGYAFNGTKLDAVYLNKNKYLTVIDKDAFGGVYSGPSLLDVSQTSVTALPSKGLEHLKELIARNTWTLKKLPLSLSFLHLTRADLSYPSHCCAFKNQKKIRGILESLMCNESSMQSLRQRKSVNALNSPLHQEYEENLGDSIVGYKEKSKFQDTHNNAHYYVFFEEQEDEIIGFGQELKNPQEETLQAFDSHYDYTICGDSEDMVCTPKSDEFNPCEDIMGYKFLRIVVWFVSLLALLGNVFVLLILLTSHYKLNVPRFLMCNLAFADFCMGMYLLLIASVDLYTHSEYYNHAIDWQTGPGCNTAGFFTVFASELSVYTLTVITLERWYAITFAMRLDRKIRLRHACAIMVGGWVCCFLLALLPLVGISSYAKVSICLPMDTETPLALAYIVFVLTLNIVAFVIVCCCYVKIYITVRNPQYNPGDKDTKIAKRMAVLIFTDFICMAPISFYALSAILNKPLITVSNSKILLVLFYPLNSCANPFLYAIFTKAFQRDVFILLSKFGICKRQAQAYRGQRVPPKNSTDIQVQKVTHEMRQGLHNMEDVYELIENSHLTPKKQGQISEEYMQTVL
Nuclear receptor subfamily 1 group I member 3 (Homo sapiens), sequence (Q14994 whole entry, looked up): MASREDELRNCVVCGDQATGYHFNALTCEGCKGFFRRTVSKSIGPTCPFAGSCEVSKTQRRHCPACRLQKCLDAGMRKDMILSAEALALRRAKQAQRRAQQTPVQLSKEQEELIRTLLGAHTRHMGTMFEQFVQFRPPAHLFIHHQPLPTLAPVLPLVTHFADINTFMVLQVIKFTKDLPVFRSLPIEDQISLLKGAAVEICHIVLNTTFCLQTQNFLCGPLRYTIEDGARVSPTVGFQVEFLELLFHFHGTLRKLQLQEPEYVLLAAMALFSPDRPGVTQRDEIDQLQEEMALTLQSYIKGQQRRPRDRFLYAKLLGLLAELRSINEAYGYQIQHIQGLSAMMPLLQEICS

For `CCCCCCCC/C=C/CCCOC(C)=O`, the Potency entry in test [1], in [2], in [3], in test [4], in test [5] and in [6] was “inactive” each time. For the same molecule, the Potency result in test [7], in test [8], in test [9], in test [11], in test [12] and in [14] was “inactive” throughout. The Potency entry in test [15], in [16], in [17], in test [18] and in [19] was “inactive” each time. For the same molecule, in test [10], the result was inactive. Besides, the activity change, positive = activation in test [13] is 1.58%.

Turning to `CCOC(=O)CC(C)O` (centres undefined), the Potency entry in test [1], in test [2], in test [3], in [4], in [5] and in test [6] was “inactive” in each case. Besides, the Potency entry in [7], in test [8], in [9], in test [11], in [12] and in test [14] was “inactive” each time. The Potency entry in [16], in test [17], in [18] and in test [19] was “inactive” in each case. Besides, in test [10], the result was inactive. In addition, in test [13], the activity change, positive = activation is -9.04%.

Turning to `COc1cc(C(=O)NS(=O)(=O)c2ccccc2C)ccc1Cc1cn(C)c2ccc(NC(=O)OC3CCCC3)cc12`, the Potency entry in test [1], in [2], in test [3], in test [4], in test [5] and in test [6] was “inactive” each time. In addition, the Potency result in test [7], in test [9], in [11], in [12], in test [15] and in [16] was “inactive” each time. The Potency result in test [17], in test [18] and in [19] was “inactive” throughout. The activity change, positive = activation in test [13] was -10.9% [at 42.5 µM].

For the molecule `c1cc2c3c(c1)ccc1cccc(c13)C2`, the Potency result in test [1], in test [2], in [3], in test [4], in [5] and in test [6] was “inactive” each time. Further, the Potency result in [7], in test [14], in test [16], in [17] and in [19] was “inactive” in each case. Further, the Potency in test [12] was 70.1 µM (active). Besides, the activity change, positive = activation in test [13] was -42.3%.

Regarding `C[C@]12CC[C@H]3C(=CCc4cc(O)ccc43)[C@@H]1CCC2=O`, the Potency entry in test [1], in test [2], in test [3], in test [5], in test [9] and in test [17] was “inactive” in each case. The Potency entry in test [18] is “inactive”. Further, the Potency in [20] is 27.3 µM (active); in test [11], 101 µM (active); in test [12], 61.1 µM (active); in test [15], 49 µM (active). The result in test [10] was inactive. For the same molecule, the activity change, positive = activation in test [13] was -51.5%.

As to `CCc1c(Br)c(Br)c(Br)c(Br)c1Br`, the Potency entry in [1], in test [2], in [3], in test [4], in [6] and in test [8] was “inactive” throughout. In addition, the Potency entry in test [11], in [12], in test [15], in [16], in test [17] and in test [19] was “inactive” each time. Besides, in test [13], the activity change, positive = activation was -5.33%.

Turning to `CO[C@H]1C=CO[C@@]2(C)Oc3c(C)c(O)c4c(O)c(cc(O)c4c3C2=O)NC(=O)/C(C)=C\C=C/[C@H](C)[C@H](O)[C@@H](C)[C@@H](O)[C@@H](C)[C@H](OC(C)=O)[C@@H]1C`, the Potency in test [1] is 61.6 µM (active); in test [2], 48.9 µM (active); in test [8], 22 µM (active). The Potency result in test [3], in test [5], in test [6], in [11], in test [14] and in [15] was “inactive” in each case. The Potency entry in [16], in test [17], in test [18] and in test [19] was “inactive” throughout. Also, the activity change, positive = activation in [13] is -31.9%.

Take `CC1CCCNC1` (centres undefined): the Potency result in [1], in test [2], in [20], in test [4], in test [7] and in [9] was “inactive” each time. For the same molecule, the Potency entry in test [11], in [14], in [15], in test [16], in [17] and in test [18] was “inactive” each time. Moreover, the Potency result in [19] is “inactive”.
